# Test results published in the supplement of paper PMC12645437, “Orthogonal IMiD-Degron Pairs Induce Selective Protein Degradation in Cells” (ACS Chemical Biology, 2025).
# Whole data set: some 8,300 sequences, median “log2 fold change of degron read counts, EGFP-low vs EGFP+ sorted cells (limma voom), compound-induced degradation” near -1.1, cut for the highest 2% near 3.2. Many of the other results were omitted from the sample, so the highest values are more common in it than they were.
# T1: CRBN, Q96SW2
# T1 chain: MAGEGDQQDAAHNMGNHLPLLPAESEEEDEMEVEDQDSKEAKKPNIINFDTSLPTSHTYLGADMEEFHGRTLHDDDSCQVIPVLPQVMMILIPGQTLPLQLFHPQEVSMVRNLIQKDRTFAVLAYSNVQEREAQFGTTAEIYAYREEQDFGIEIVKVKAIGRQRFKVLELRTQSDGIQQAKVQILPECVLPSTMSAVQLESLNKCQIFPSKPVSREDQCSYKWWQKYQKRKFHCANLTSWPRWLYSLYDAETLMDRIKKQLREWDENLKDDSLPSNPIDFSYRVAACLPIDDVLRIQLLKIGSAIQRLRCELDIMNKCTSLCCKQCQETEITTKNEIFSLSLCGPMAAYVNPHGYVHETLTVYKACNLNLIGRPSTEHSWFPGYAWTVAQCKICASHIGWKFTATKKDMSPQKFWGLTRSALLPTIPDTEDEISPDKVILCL
# B1: 46F_47Y_49N_50V_52G_53A_54A_55F_67L_, Q9UKT9 (peptide)
# chain: FYCNVCGAAFTQKGNLLRHIKL
# B2: 46F_47W_49E_50V_52G_53A_54A_55F_67L_, Q9UKT9 (peptide)
# chain: FWCEVCGAAFTQKGNLLRHIKL
# B3: 46F_47V_49D_50V_52G_53A_54G_55F_67L_, Q9UKT9 (peptide)
# chain: FVCDVCGAGFTQKGNLLRHIKL
# B4: 46F_47E_49D_50Q_52G_53A_54L_55F_67L_, Q9UKT9 (peptide)
# chain: FECDQCGALFTQKGNLLRHIKL
# B5: 46F_47D_49N_50V_52G_53A_54F_55F_67L_, Q9UKT9 (peptide)
# chain: FDCNVCGAFFTQKGNLLRHIKL
# B6: 46F_47R_49E_50I_52G_53A_54H_55F_67L_, Q9UKT9 (peptide)
# chain: FRCEICGAHFTQKGNLLRHIKL
# B7: 46L_47D_49E_50I_52G_53F_54N_55C_67L_, Q9UKT9 (peptide)
# chain: LDCEICGFNCTQKGNLLRHIKL
# B8: 46F_47I_49E_50V_52G_53A_54A_55F_67L_, Q9UKT9 (peptide)
# chain: FICEVCGAAFTQKGNLLRHIKL
# B9: 46F_47L_49E_50V_52G_53A_54A_55F_67L_, Q9UKT9 (peptide)
# chain: FLCEVCGAAFTQKGNLLRHIKL
# B10: 46F_47A_49E_50V_52G_53A_54A_55F_67L_, Q9UKT9 (peptide)
# chain: FACEVCGAAFTQKGNLLRHIKL
# B11: 46F_47F_49E_50V_52G_53A_54A_55F_67L_, Q9UKT9 (peptide)
# chain: FFCEVCGAAFTQKGNLLRHIKL
# B12: 46F_47F_49P_50V_52G_53A_54A_55F_67L_, Q9UKT9 (peptide)
# chain: FFCPVCGAAFTQKGNLLRHIKL
# B13: 46F_47R_49E_50V_52G_53A_54A_55F_67L_, Q9UKT9 (peptide)
# chain: FRCEVCGAAFTQKGNLLRHIKL
# B14: 46F_47E_49E_50V_52G_53A_54A_55F_67L_, Q9UKT9 (peptide)
# chain: FECEVCGAAFTQKGNLLRHIKL
# B15: 46F_47V_49E_50V_52G_53A_54A_55F_67L_, Q9UKT9 (peptide)
# chain: FVCEVCGAAFTQKGNLLRHIKL
# Biological target: T1, CRBN, Q96SW2
# Assay: log2 fold change of degron read counts, EGFP-low vs EGFP+ sorted cells (limma voom), compound-induced degradation; higher = more compound-induced degradation of the degron-EGFP fusion; degrons are variants of IKZF1/3 zinc finger 2; compound dose not given here
# Settings: Jurkat, 18 h
# Experimental: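 Pooled library of 8380 IKZF3 ZF2 degron mutants (positions 146-167 varied within the IKZF3 130-189 degron; only the varied core is printed, flanks not printed) fused to EGFP with IRES-mCherry, lentivirally expressed in Jurkat cells. mCherry+ cells were treated with one IMiD compound for 18 h (dose not stated) and FACS-sorted into EGFP-low and EGFP+ populations. Degron sequences were counted by NGS, and log2FC (EGFP-low vs EGFP+) was estimated by limma voom over 3 biological replicates.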
# [1] = compound: compound 19 (5-tert-butyl-thalidomide)
# [2] = compound: compound 22 (5-morpholino-thalidomide)
# [3] = compound: compound 33 (diphenyl IMiD analogue)
# 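Also: pooled lentiviral library of zinc finger degron-EGFP fusions in mCherry-positive Jurkat cells, FACS-sorted after compound exposure, with degron abundance counted by next-generation sequencing.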
Sequence,log2 fold change of degron read counts [1],log2 fold change of degron read counts [2],log2 fold change of degron read counts [3],log2 fold change of degron read counts (compound: thalidomide)
B1,1.57,2.01,1.33,-0.954
B2,3.39,3.9,2.77,1.54
B3,-0.789,1.19,-0.11,0.879
B4,-3.05,-3.86,-3.38,-2.52
B5,-2.06,-2.22,-1.25,-1.25
B6,-0.542,-0.83,0.979,0.735
B7,-1.97,-2.54,-2.01,-1.74
B8,0.0772,3,2.31,3.04
B9,1.91,0.166,1.52,1.55
B10,3.64,2.99,1.02,1.31
B11,3.47,3.39,2.35,1.61
B12,2.88,2.91,2.41,1.09
B13,2.61,2.62,2.86,2.62
B14,2.56,-0.651,1.75,2.51
B15,1.64,3.28,2.3,3.36
